MazEF act: activators of E. coli MazEF toxin-antitoxin RNase, primary screen, biochemical, fluorescence, uHTS | Endoribonuclease toxin MazF (Escherichia coli (strain K12)), P0AE70 | FAM/BHQ RNA-DNA oligo cleavage fluorescence, 5 h | activation, % at 20 µM | actives 0.32% (n = 350,000); in the data active = activation above about 50%
Target sequence (P0AE70 whole entry, looked up): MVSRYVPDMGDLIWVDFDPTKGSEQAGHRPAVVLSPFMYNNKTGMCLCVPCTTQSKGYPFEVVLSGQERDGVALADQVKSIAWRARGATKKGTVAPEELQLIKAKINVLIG
VHR inh abs: VHR1 phosphatase inhibitors, primary screen, biochemical, absorbance, uHTS; Dual specificity protein phosphatase 3 (Homo sapiens), P51452; recombinant VHR phosphatase, pNPP absorbance; inhibition, % at 13.3 µM; actives 0.52% (n = 290,000); AID 1654, 2009; in the data active = inhibition above about 50%
Target sequence (P51452 whole entry, looked up): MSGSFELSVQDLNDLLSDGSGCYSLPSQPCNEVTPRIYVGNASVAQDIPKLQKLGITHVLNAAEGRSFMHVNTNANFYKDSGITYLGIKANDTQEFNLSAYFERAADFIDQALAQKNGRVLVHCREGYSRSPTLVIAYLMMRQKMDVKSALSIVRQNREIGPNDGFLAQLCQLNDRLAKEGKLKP
FadD28 FP inh: inhibitors of FadD28 bisubstrate probe binding, primary screen, biochemical, fluorescence polarization, single point; inhibition, % at 12.5 µM; actives 0.22% (n = 360,000); in the data active = inhibition above about 8.5%, passing the limit was not always enough
BioA inh: M. tuberculosis BioA enzyme inhibitors, primary screen, biochemical, plate reader, single point, HTS; purified M. tuberculosis BioA enzyme; AID 602481, 2012; actives 0.096% (n = 360,000); 7,8-diaminopelargonic acid synthase BioA (Mycobacterium tuberculosis); inhibition, % at 9.99 µM; in the data active = inhibition above about 40%
Y pestis TopoI: Yersinia pestis topoisomerase I inhibitors, primary screen, biochemical, cleavage product accumulation, plate reader, single point | DNA topoisomerase I (Yersinia pestis CO92) | Y. pestis Topo-I cleavage product accumulation | activity, % at 10 µM | actives 0.064% (n = 360,000) | AID 504884, 2011; in the data active = activity above about 50%, passing the limit was not always enough
TcdB GH inh: TcdB glycohydrolase inhibitors, primary screen, biochemical, single point, plate reader; inhibition, % at 9.99 µM; Toxin B (Clostridioides difficile), P18177; actives 0.24% (n = 350,000); TcdB glycohydrolase enzymatic assay; AID 652162, 2013; in the data active = inhibition above about 10%
Numbers without * were called inactive; · = not tested or not shown; + = active, no number. The list is not random: actives were taken first. Their share in the collection is about 1%.

SMILES	MazEF act	VHR inh abs	FadD28 FP inh	BioA inh	Y pestis TopoI	TcdB GH inh
CCOc1ccc(Cn2c3ccc(OC)cc3c3nc4ccccc4nc32)cc1OC	-21	30	-3	·	8	2
CC(C)(C)Sc1ccc(/C=N/O)cc1[N+](=O)[O-]	4	17	-4	·	15	8
C[C@@H]1CCCCO[C@@H](CN(C)C(=O)Nc2ccccc2)[C@@H](C)CN([C@@H](C)CO)C(=O)c2cc(NC(=O)CCC(F)(F)F)ccc2O1	·	·	·	·	·	1
C/C(=N\OCC(=O)Nc1nc2ccccc2s1)c1ccccc1	-2	-4	-2	·	-3	10*
CCOC(=O)N1CCN(C(=O)CCCN2C(=O)CSc3nc(C)cc(C)c32)CC1	4	51*	1	-1	7	·
COc1ccc(NC(=S)N(CCc2c(C)[nH]c3ccc(C)cc23)Cc2ccco2)cc1	1	4	-1	-2	2	1
O=C(CCCN1C(=O)/C(=C\c2ccccc2)SC1=S)Nc1ccc(O)cc1C(=O)O	3	-6	2	5	8	0
N#Cc1c(N)n[nH]c1CCCN	-1	51*	-2	0	-2	0
O=c1[nH]c(N2CCN(Cc3ccccc3)CC2)nc2c1CCC2	12	18	0	·	-3	2
CC(=O)N1CC2(C1)[C@@H](c1ccc(-c3cccc(F)c3)cc1)[C@@H](CO)N2CC1CCOCC1	·	·	·	·	·	0
COc1ccc(S(=O)(=O)N2CCc3ccccc3C2)cc1	5	51*	-1	·	7	-1
Cc1ccc(NS(=O)(=O)c2cc([N+](=O)[O-])ccc2NNC(=S)Nc2cccc(Cl)c2)c(C)c1	2	-9	8.6*	·	-36	·
Cn1nc(-c2ccccc2)c2nc3ccccc3nc21	+	5	-2	-13	-7	·
C[C@@H]1CN([C@H](C)CO)C(=O)c2cc(/C=C/c3ccccc3)cnc2O[C@@H]1CN(C)Cc1cncnc1	·	·	·	-3	·	1
CCOc1ccc(Br)cc1C(=O)N/N=C/c1c[nH]c2ccccc12	11	11	0	-1	3	-11
Clc1ccc(CN2C3=NCCCN3c3ccccc32)cc1	5	13	-2	2	-6	·
COc1ccc2[nH]c3c(=O)n(CCCCC(=O)NCCN4CCCC4)c(=S)[nH]c3c2c1	12	6	-2	0	-4	11*
C[C@H](O)C#Cc1ccc([C@H]2[C@@H](CO)N3CCCCN(CC4CCOCC4)C[C@@H]23)cc1	·	·	·	-1	·	0
CCOC(=O)/C(=N\Nc1ccc(C(C)=O)cc1)c1csc(Nc2ccccc2)n1	56*	12	-2	·	-5	·
CCCNC(=O)N1[C@H](CO)[C@H](c2ccc(C3=CCCCC3)cc2)[C@H]1CNC(C)C	·	·	·	·	·	0
CC(C)NC(=O)N(C)C[C@@H]1Oc2ccc(NC(=O)Cn3cnnn3)cc2CC(=O)N([C@@H](C)CO)C[C@H]1C	·	·	·	-1	·	-1
CCOc1cc(C2C(C#N)=C(N)OC(C)=C2C(C)=O)cc(Br)c1O (stereo not given)	-116	50*	-2	·	-2	·
Cc1ccc(-n2nc3c(=O)n(CCCC(=O)NCc4ccc(C)o4)nc(C)c3c2C)cc1	1	-9	-4	3	22	0
CCN1C=C(Cc2ccc(F)cc2)C2=C(C1)C(c1ccc(F)cc1)C(C#N)=C(N)O2 (stereo not given)	77*	22	-4	1	-3	·
NS(=O)(=O)c1ccc(N/N=C/c2ccccc2C(=O)O)c([N+](=O)[O-])c1	6	37	1	·	9	0
SMILES	MazEF act	VHR inh abs	FadD28 FP inh	BioA inh	Y pestis TopoI	TcdB GH inh
Clc1ccc(COn2c(-c3ccc(Cl)cc3)nc3ccccc32)cc1	-16	10	-4	-1	27	·
O=C(Cc1cccs1)Nc1cccc(-c2nc3cc4ccccc4cc3[nH]2)c1	56*	-1	-3	·	-5	1
N#C/C(=C\c1ccccc1[N+](=O)[O-])c1nc(C2CC2)cs1	-5	3	3	1	14	·
Cc1ccc(SCc2cc(=O)[nH]c(Nc3nc(C)c4ccc(C)cc4n3)n2)cc1	-102	-7	-2	·	113*	0
Cc1nc(SCC(=O)c2cc3ccccc3oc2=O)c(C#N)c(-c2cccs2)c1C(=O)Nc1ccccc1	61*	3	0	·	-4	0
O=C(c1ccc(F)cc1)N1C[C@@H]2[C@H](c3ccccc31)[C@@H](CO)N2Cc1ccc2c(c1)OCO2	·	·	·	-2	·	-1
CC1=CC2=C(C=O)C(=O)C(C)(O)C(O)C2=CO1 (stereo not given)	242*	·	0	-5	8	0
COc1ccc(OC)c(/C=N/n2c(C)nc3ccccc3c2=O)c1	5	·	-3	0	2	1
O=C1/C(=C\c2ccc(-c3ccccc3Cl)o2)SC(=S)N1CC1CCCO1 (stereo not given)	-9	3	0	-2	-4	·
COc1ccc(S(=O)(=O)N[C@H]2CC[C@@H](CCn3cc(-c4ccccc4F)nn3)O[C@H]2CO)cc1	·	·	·	3	·	0
O=C(NCCSc1ccc(Cl)cc1)c1ccc(CN2CCOCC2)cc1	-15	-14	-2	·	14	0
CCCCCNC(=O)CCCCn1c(=O)[nH]c2cc(OCC)c(OCC)cc2c1=O	-1	51*	0	-1	-2	·
O=C(C1CCN(c2ncnc3c2nc2n3CCCCC2)CC1)N1CCCCC1	-38	52*	-1	4	13	-9
O=C(CCNC(=O)c1ccccc1Cl)N/N=C\c1ccc(O)cc1	0	24	-1	4	4	15*
COc1ccc(-n2cc(CNCC3CC(=O)N(C4CC4)C3)c(-c3ccccc3Cl)n2)cc1 (stereo not given)	1	-23	-2	·	9	3
CN1CCc2c(sc3c2C(=O)NC(/C=C/c2ccco2)N3)C1 (stereo not given)	66*	·	-1	-4	-1	2
O=C(CSc1cccc2cccnc12)N/N=C/c1ccc(O)cc1	9	23	-3	1	-5	20*

Source: PubChem (several laboratories)
